# This is a sample that favours compounds with a hit; in the whole collection about 9.2% have one here.
# Lamin A splicing: modulators of lamin A splicing; HeLa LMNA splicing GFP/RFP minigene ratio, 48 h; Potency, µM (top dose mostly 46.1 µM), without a hit: at the highest dose ratio change, negative = inhibition, usual class: inhibitors; 0.01% of 200,000 active; AID 1487; active = well fitted inhibition curve with a large enough effect in the signal ratio, with a control signal flat, not every such curve was filed as active; inconclusive = small, poorly fitted or top-dose-only effect, or effect the other way, or a change in a side signal; the % refers to the signal ratio; note: % is set by controls: 0 for no effect and ±100 for the full control effect
#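 S3 HeLa cells stably expressing lamin A-EGFP splicing minigene plus DsRed2, 600 cells/well, 48 h compound exposure at 37C. Laser-scanning cytometry; analysed as GFP (500-530 nm)/RFP (575-640 nm) total intensity ratio; 0.5% DMSO vehicle.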
# ALDH1A1 inh: ALDH1A1 (human) enzyme inhibition | Purified ALDH1A1, NADH fluorescence, propionaldehyde substrate | Potency, µM (highest dose often 75.3 µM), for inactives: top-dose activity, negative = inhibition, hits mostly inhibitors | 7.3% of 220,000 active | AID 1030;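 note: plate controls were no enzyme wells and a reference inhibitor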
# Target sequence (P00352 whole entry, looked up): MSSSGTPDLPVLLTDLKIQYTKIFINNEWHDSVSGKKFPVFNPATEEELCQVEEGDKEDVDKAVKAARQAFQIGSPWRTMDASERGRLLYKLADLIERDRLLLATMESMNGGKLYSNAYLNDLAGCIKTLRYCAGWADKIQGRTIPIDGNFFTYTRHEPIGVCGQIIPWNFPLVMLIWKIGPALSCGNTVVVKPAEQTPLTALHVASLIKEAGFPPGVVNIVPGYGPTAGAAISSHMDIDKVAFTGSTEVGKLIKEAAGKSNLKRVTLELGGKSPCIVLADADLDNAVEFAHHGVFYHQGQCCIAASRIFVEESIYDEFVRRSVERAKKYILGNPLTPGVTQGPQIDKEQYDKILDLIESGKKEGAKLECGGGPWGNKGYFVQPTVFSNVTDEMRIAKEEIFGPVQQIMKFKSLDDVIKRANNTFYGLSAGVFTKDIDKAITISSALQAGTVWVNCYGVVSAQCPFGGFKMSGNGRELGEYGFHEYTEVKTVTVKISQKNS
# HttQ103 aggreg: mutant huntingtin aggregation inhibition | Potency, µM (titrated, usually from 46.1 µM), for the others: at the highest dose activity change, negative = inhibition, most hits filed as inhibitors | PC12 HttQ103-GFP aggregates, Acumen cytometry, 40 h | 1.1% of 220,000 active; active = well fitted curve in the direction sought with a large enough effect; inconclusive = small, poorly fitted or top-dose-only effect, or another doubt; inactive = no such curve, though single readings can be large; an effect the other way counts as inactive or inconclusive; note: % is set by controls: 0 for no effect and ±100 for the full control effect; nearly all actives have a fitted effect of over 60% in size
#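 Compounds (qHTS titration) were added to PC12 cells expressing an ecdysone-driven HTT exon 1 Q103–GFP fusion after induction with 100 nM tebufenozide. Aggregate formation was measured as GFP objects in cell lysates.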
# HTT ATP protect: protects HTT-Q103 PC12 cells, measured by ATP. AID 1471. 0.14% of 230,000 active. PC12 HTT-Q103 induced, cytoprotection, ATP luminescence, 40 h. Potency, µM (highest dose often 56.4 µM), for the others: cytoprotection (ATP increase), actives largely listed as activators; active = well fitted curve in the direction sought with a large enough effect; inconclusive = small, poorly fitted or top-dose-only effect, or another doubt; inactive = no such curve, though single readings can be large; an effect the other way counts as inactive or inconclusive; note: % of control where 0% means no effect; nearly all actives have a fitted effect of over 45% in size
#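 ATP quantification (ATPlite) reports survival of PC12 cells in which tebufenozide, 100 nM final, switches on Htt exon 1 with 103 glutamines linked to GFP; compounds are titrated.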
# HPGD inh: HPGD (human) dehydrogenase inhibition; purified HPGD, NADH fluorescence kinetic, PGE2 substrate; Potency, µM, inactives show top-dose activity change, negative = inhibition, most hits filed as inhibitors; 4.3% of 150,000 active; AID 894; note: % is set by controls: 0 for no effect and ±100 for the full control effect
# Target sequence (P15428 whole entry, looked up): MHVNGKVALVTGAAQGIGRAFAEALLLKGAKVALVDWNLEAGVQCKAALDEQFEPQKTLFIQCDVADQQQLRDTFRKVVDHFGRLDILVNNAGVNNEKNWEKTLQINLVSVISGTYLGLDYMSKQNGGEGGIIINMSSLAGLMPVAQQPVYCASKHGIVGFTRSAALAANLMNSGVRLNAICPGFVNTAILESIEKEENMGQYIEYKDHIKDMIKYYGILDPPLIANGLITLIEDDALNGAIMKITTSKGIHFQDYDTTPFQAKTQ
#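 NADH formation kinetics: reaction with 30 uM PGE2 and 1 mM NAD+ (final), 20 nM enzyme, Tris-HCl pH 8 with Tween 20, after 15 min compound preincubation at room temperature. Fluorescence change, last versus first of five reads.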
# KDM4E inh: inhibitors of human JMJD2E histone demethylase. B2RXH2. JMJD2E catalytic domain, FDH-coupled NADH fluorescence (FDH is formaldehyde dehydrogenase). Potency, µM (series often up to 57.1 µM), inactives show at the top dose activity change, negative = inhibition, usual class: inhibitors. 1.6% of 230,000 active;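 note: 0% = wells with enzyme and -100% = buffer wells without enzyme; nearly all actives have a fitted effect of over 50% in size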
# * marks the source's active call; other numbers are inactive results; ? = inconclusive; . = no result shown; [ ] = another dose, or the depositor's remark. Unless noted, calls come from the whole dose curve; as a rule, active = well fitted inhibition curve with a large enough effect (not every such curve was filed as active); inconclusive = small, poorly fitted or top-dose-only effect, or another doubt; inactive = no such curve, though single readings can be large or run the other way. Potency is the fitted concentration of half-maximal effect.
SMILES,Lamin A splicing,ALDH1A1 inh,HttQ103 aggreg,HTT ATP protect,HPGD inh,KDM4E inh
CCc1ccc(C(=O)CN(C#N)c2nc(C)cc(C)n2)cc1,?,-5.5%,?,-47.5%,-11.2%,-4.8%
Cc1cc(SCC(=O)NC(=O)NCc2ccco2)nc2c(C)cccc12,-8.3%,22.4µM*,-5.7%,-18.4%,-21.0%,-22.7%
O=C(Nc1nccs1)c1ccc(-c2ccccc2Cl)o1,-21.2%,25.1µM*,-15.1%,-12.0%[10 µM],?,105.2%
Cc1ccc(CC(=S)N2CCOCC2)cc1,.,23.8µM*,-9.3%,-13.7%,.,-17.8%
COc1ccc(NC(=O)c2cccc(S(=O)(=O)N3CCc4ccccc43)c2)cn1,-24.5%[46 µM],3.16µM*,-26.2%,16.8%,.,-14.1%
Cc1ccc(-c2nnn(CC(=O)Nc3ccccc3-c3ccccc3)n2)c(-n2cnnn2)c1,-2.6%,25.1µM*,-6.5%[9.22 µM],-24.8%,-8.5%,6.4%
O=C(c1ccc(F)cc1)C(CN1CCOCC1)c1ccccc1 (stereo not drawn),?,?,26.4%[9.22 µM],31.6µM*,-3.6%,-1.9%
CC1CCN(S(=O)(=O)c2ccc(NC(=O)CSc3ncccc3C(=O)O)cc2)CC1,-0.3%,25.1µM*,-24.0%,-7.9%,14.1µM*,-0.4%
CCOC(=O)C1=C(C)N(Cc2ccccc2)C(=O)NC1c1ccc(OC)cc1 (stereo not drawn),14.8%,?,0.1%,11.5%,-13.9%,3.6%
O=C(CCCCCNC(=O)c1ccccc1)N/N=C/c1ccc(O)cc1O,-3.9%,5.6%,-30.8%,10.5%[10 µM],28.2µM*,20µM*
O=C(O)CNC(=S)N(Cc1ccccc1)Cc1cccnc1,5.0%[46 µM],-5.8%,15.9%,.,.,3.1%
O=C(/C=C/c1ccc(O)cc1)c1ccc(O)cc1O,?,5.5%,-6.6%,?,-16.1%,0.3%
Cc1[nH]c2ccccc2c1-c1cc(-c2cc(-c3c(C)[nH]c4ccccc34)nc(N)n2)nc(N)n1,.,13.2%[13.5 µM],.,12.5%[10 µM],-3.9%,.
NS(=O)(=O)c1cccc(NC(=O)CSc2nnc(-c3ccccc3F)n2C2CC2)c1,.,.,14.6%[9.22 µM],-8.1%[10 µM],.,1.9%
O=c1cc(N2CCCCC2)c(-c2ccccc2)nn1Cc1ccc(Cl)cc1Cl,?,?,?,-108.3%,-22.1%,-20.3%
CCc1nn2c(=O)cc(COC(=O)c3cccc(NC(=O)COc4ccccc4)c3)nc2s1,11.6%[46 µM],.,.,.,.,.
O=C(CSc1nccn1Cc1ccccc1)NCc1ccccc1Cl,-6.9%[46 µM],.,.,.,.,.
Cn1cccc1/C=N/n1c(-c2ccc(C(C)(C)C)cc2)n[nH]c1=S,-5.1%,?,-1.7%,-16.3%,11.2µM*,5.4%
CC[C@@H]1CC(=O)N(SC[C@H](N)C(=O)O)C1=O,.,-0.7%[13.5 µM],.,6.9%[10 µM],-5.8%,.
C=CCN1CN(Cc2ccco2)CNC1=S,-1.0%,-0.6%,-2.2%,16.3%[10 µM],2.2%,1.1%
CN(C)c1ccc(C(=O)OCC(=O)NCC2CCCO2)cc1 (stereo not drawn),13.8%,2.5%,13.4%,4.5%,-18.4%,0.4%
O=C1N=C(N2CCN(c3ccccc3)CC2)S/C1=C\c1cn[nH]c1-c1ccccc1,-6.8%,4.9%,-10.3%,.,?,18.6%
O=C(Nc1ccc(Nc2ccccc2)cc1)C(Cl)Cl,-23.9%,12.6µM*,?,28.1%[10 µM],22.4µM*,-10.2%
O=C(/C=C/c1ccccc1Cl)NCc1cccs1,-9.4%,?,19.9%,-25.9%[10 µM],14.1µM*,-4.5%
CN(CCCNS(=O)(=O)c1cccc2cccnc12)Cc1ccccc1,-5.2%,14.1µM*,-7.5%,-5.2%,-11.5%,?
SMILES,Lamin A splicing,ALDH1A1 inh,HttQ103 aggreg,HTT ATP protect,HPGD inh,KDM4E inh
COC(=O)C1C(=O)N2CCCSC2=C(C#N)C1c1cccs1 (stereo not drawn),4.2%,6.31µM*,3.2%,-15.9%[10 µM],-6.7%,-5.8%
COc1ccccc1C1C(C(=O)c2cc3ccccc3o2)=C(O)C(=O)N1CCN1CCOCC1 (stereo not drawn),2.3%,20µM*,15.5%,0.1%[0.074 µM],-10.8%,-19.5%
COc1cccc(/C=N/Nc2snc(SC)c2C#N)c1O,?,-11.0%,11.2µM*,.,-4.4%,-24.5%
COC(=O)c1ccc(C(=O)OC)c(NC(=O)COC(=O)C2CC2C)c1 (stereo not drawn),-1.7%,?,10.8%,8.2%,?,-6.0%
CC1=CC(C)(C)NC(=S)N1c1cccc2ccccc12,-2.8%,22.4µM*,5.5%,-6.1%[10 µM],0.9%,8.9%
O=C(CN1C(=O)C2(SCC(=O)N2c2ccc(Cl)cc2)c2ccccc21)NCCc1ccccc1 (stereo not drawn),1.8%[46 µM],.,.,.,.,.
O=C(NN=C1C2CC3CC1CC(Cl)(C3)C2)c1cccs1,.,3.16µM*,-5.4%,-25.4%,.,-7.5%
O=c1c(CN2CCN(Cc3ccccc3)CC2)coc2ccc(Cl)cc12,6.2%,8.91µM*,7.1%,-11.2%[10 µM],-8.4%,-5.5%
C=CCNC(=S)Nc1sc2c(c1C(=O)OCC)CC(C(C)C)OC2 (stereo not drawn),-25.6%,11.2µM*,?,-64.8%,-29.1%,197.3%
CCOC(=O)C1CCCN(C2CC(=O)N(c3ccc(C(C)C)cc3)C2=O)C1 (stereo not drawn),.,10µM*,4.4%[9.22 µM],3.3%[10 µM],.,-21.3%
COC(=O)c1ccc(CNCC(=O)Nc2ccc(C(=O)OC)cc2)cc1,?,-5.3%,6.6%,.,28.2µM*,1.5%
CSCC[C@H](NC(=O)c1ccc(Cl)c([N+](=O)[O-])c1)c1nc2ccccc2[nH]1,-20.8%,-5.5%,6.3%,-2.4%[1.9 µM],0.5%,7.8%
CCOCCCn1cc(C(=O)c2cc(Br)ccc2O)cc(C#N)c1=O,?,?,?,-119.6%,.,?
COC(=O)c1sccc1NC(=O)CC1C(=O)NCCN1C(=O)c1ccc(N(C)C)cc1 (stereo not drawn),.,10µM*,-16.6%[9.22 µM],-0.1%[10 µM],.,2.5%
Cn1cc(S(=O)(=O)N2CCCCCC2)cc1C(=O)N1CCN(c2ccc(Cl)cc2)CC1,-11.7%[46 µM],.,.,.,.,.
COC(=O)c1ccc(NC(=O)CCN2CCN(Cc3ccccc3)CC2)cc1,1.0%,?,-1.9%,?,1.6%,1.9%
Cc1cccc(NC(=O)CSc2nnc(-c3ccco3)c(-c3ccco3)n2)c1C,-0.1%[0.0737 µM],3.55µM*,27.2%,-37.2%,10µM*,?
Cc1ccc(C(=O)O/N=C/c2c(C(F)(F)F)nn(C)c2Sc2ccc(Cl)cc2)cc1,-0.7%,-0.1%,12.6µM*,-3.1%,-3.0%,2.9%
O=C(NC1(N2CCOCC2)CC1)c1ccc(Cl)cc1,.,2.0%,-5.0%[9.22 µM],-5.7%[10 µM],.,-0.7%
O=C(CSc1nnnn1C1CCCCC1)NCCc1ccccc1,?,10µM*,10.8%,4.6%,-13.0%,-4.8%
COc1ccc(-n2nc(C(=O)NCC(=O)NCC3CCCO3)c3ccccc3c2=O)c(OC)c1 (stereo not drawn),2.4%,12.6µM*,0.8%,-14.0%,.,19.7%
CCOC(=O)c1c(NC(=S)NCCc2ccccc2)sc2c1CC(C(C)C)OC2 (stereo not drawn),?,25.1µM*,-13.3%,3.7%[10 µM],-9.1%,-2.3%
CCOC(=O)C1=C(C)NC2(O)c3ccccc3C(=O)C12O (stereo not drawn),12.7%,?,-2.6%,-1.7%,-14.9%,-4.3%
Cc1ccc(CNc2ccc(O)cc2)cc1,?,10µM*,15.8%,-2.4%[10 µM],?,11.2µM*

# Bioassay records (PubChem BioAssay)
